# Reference: PubChem BioAssay (Tox21)
# Inconclusive results are not listed. A number with no mark means an inactive call. The call rests on the fitted dose curve.
# Test: qHTS assay to identify small molecule agonists of the AP-1 signaling pathway (AID 1159526)
# Settings: ME-180 (cervical carcinoma) AP-1-bla reporter, beta-lactamase FRET ratio, 5 h; series mostly up to 76.8 µM; activation: at the top concentration
# On the % scale 0 is the no-effect control and ±100 the full control effect.
row,SMILES,activation
1,CN(CC1(C)CCCO1)S(=O)(=O)c1ccc(Cl)c(S(N)(=O)=O)c1 (centres undefined),5.07% [at 35.3 µM]
2,OCc1ccccc1O,7.65% [at 35.3 µM]
3,CN1C(=O)CC(c2ccccc2)C1=O (centres undefined),-1.47% [at 35.3 µM]
4,O=S(=O)(O)C(F)(F)F,-2.71%
5,CCCCC1CCC(=O)O1 (centres undefined),1.31%
6,CCOc1ccc(NC(N)=O)cc1,-4.58%
7,NC/C=C/C(=O)O,2.1% [at 35.3 µM]
8,CCCCC(=O)O[C@]1(C(=O)CO)[C@H](C)C[C@H]2[C@@H]3CCC4=CC(=O)C=C[C@]4(C)[C@@]3(F)[C@@H](O)C[C@@]21C,-0.856% [at 35.3 µM]
9,CCCCCOc1ccc(C2SC(=O)NC2=O)cc1OCC (centres undefined),-0.541% [at 35.3 µM]
10,CC(C)CC(=O)OCc1ccccc1,7.64%
11,CC/C=C\CCOC(=O)C(C)C,-1.48%
12,CCOC(=O)NCCC[Si](OCC)(OCC)OCC,-15.9%
13,N#Cc1ccc(C(c2ccc(C#N)cc2)n2cncn2)cc1,-2.74% [at 35.3 µM]
14,O=C1CCC(C2CCCCC2)CC1,7.57%
15,NC(=O)NS(=O)(=O)c1ccc(Cl)cc1,-1.25% [at 35.3 µM]
16,CCCCCCCCOC(=O)CCCCCCCCC(=O)OCCCCCCCC,-4.42%
17,OCCN(CCO)c1ccccc1,0.644%
18,OCC(CBr)(CBr)CBr,-1.7%
19,CCCNC(C)C(=O)Nc1c(C)csc1C(=O)OC (centres undefined),4.82% [at 35.3 µM]
20,CC1=C(O)C(=O)OC1C (centres undefined),-1.62%
21,O=C1CCCc2ccccc21,-0.917%
22,COC(C)CCO (centres undefined),2.44%
23,CN1CCN(c2c(F)cc3c(=O)c(C(=O)O)cn(CCF)c3c2F)CC1,0.595% [at 35.3 µM]
24,CC(C)Nc1nc(N)nc(Cl)n1,2.93%
25,CC(=O)N[C@@H](CC(C)C)C(=O)O,-3.78% [at 35.3 µM]
26,CCCS(=O)c1ccc2nc(NC(=O)OC)[nH]c2c1 (centres undefined),-1.48% [at 35.3 µM]
27,COc1cc(Cl)ccc1Cl,0.448%
28,O=C1N(c2ccccc2)c2ccccc2C1(Cc1ccncc1)Cc1ccncc1,-2.05% [at 35.3 µM]
29,C1CCOC1,2.22%
